Drawing on PubChem BioAssay (EPA / NIEHS), this text covers AC50 and outcome for two compounds.

As a reminder, the AC50 is the concentration giving half of the maximal activity seen.

Inconclusive results are not listed. Calls of active or inactive are those of the source. Rule for the calls, unless noted: active = hit-call score of the fitted dose curve at least 0.9, where 1 is the maximum; inactive = score below 0.9.

A short description of assay [1]: CCTE_Shafer_MEA_dev_burst_rate: CCTE's Neural Network Formation Assay for Burst Rate, Shafer Lab (AID 2284042).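 For AC50: potency for loss of burst rate below DMSO control.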 A digest of the protocol: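 Cells plated, treated day 0; recorded DIV 5, 7, 9, 12; fed and re-treated DIV 5, 9. Endpoint: bursts per recording time, active-electrode well mean, trapezoidal AUC, fitted in decreasing direction against DMSO baseline.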
The nature of assay [2]: CCTE_Shafer_MEA_dev_bursting_electrodes_number: CCTE's Neural Network Formation Assay for Number of Bursting Electrodes, Shafer Lab (AID 2284043; active = hit-call score of the fitted dose curve at least 0.9, where 1 is the maximum;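 for AC50: potency is for loss of bursting electrodes relative to DMSO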). The gist of the method: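 Primary rat cortical neurons were cultured on PEI-coated 48-well MEA plates (16 electrodes/well) and exposed from plating through day 12, with compound renewed at feeds on DIV 5 and 9. Electrodes bursting ≥1 per 2 min were counted on DIV 5, 7, 9, 12; trapezoidal AUC taken.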

Assay [3] can be described thus: CCTE_Shafer_MEA_dev_per_burst_interspike_interval: CCTE's Neural Network Formation Assay for Burst Interspike Interval, Shafer Lab (AID 2284044).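 For AC50: potency for a decrease of within-burst interspike interval below DMSO level.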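 Note: mean spike spacing inside bursts as AUC over recordings on days 5 7 9 12.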 The gist of the method: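 Primary rat cortical neurons on 48-well MEA plates, exposed from day 0 through day 12, treatment renewed at DIV 5 and 9. Within-burst interspike interval recorded days 5, 7, 9, 12, well-averaged, summarised as AUC; negative fit versus DMSO.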

Assay [4] can be described thus: CCTE_Shafer_MEA_dev_burst_duration_mean: CCTE's Neural Network Formation Assay for Mean Burst Duration, Shafer Lab (AID 2284045).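 For AC50: curve fitted for loss meaning shorter burst duration than DMSO.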 The gist of the method: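 Primary rat cortical neurons on PEI-coated 16-electrode MEA wells, exposed from plating through day 12 with compound renewed at DIV 5 and 9; spontaneous activity recorded days 5, 7, 9, 12. Well-mean burst duration collapsed as trapezoidal AUC, fitted for loss versus DMSO.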

Assay [5] can be described thus: CCTE_Shafer_MEA_dev_interburst_interval_mean: CCTE's Neural Network Formation Assay for Mean Interburst Interval, Shafer Lab (AID 2284046).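 Note: well-mean interburst interval of bursting electrodes as AUC over four recording days; curve fitted for decrease in interburst interval relative to DMSO.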 A digest of the protocol:
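Developing rat cortical networks on 48-well MEAs receive compound from the day of plating. Burst intervals from each active electrode are averaged per well, and AUC over the recording days is fitted in the negative direction against DMSO.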

The nature of assay [6]: CCTE_Shafer_MEA_dev_inter_network_spike_interval_mean: CCTE's Neural Network Formation Assay for Mean Inter-network Spike Interval, Shafer Lab (AID 2284047).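 For AC50: potency for a decrease in mean inter-network spike interval below DMSO.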 A digest of the protocol: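 Rat cortical cultures, 1.5 x 10^5 cells/well on 48-well MEA plates; continuous exposure days 0–12, medium and compound refreshed DIV 5, 9. Mean time between consecutive network-spike peaks; AUC across DIV 5/7/9/12; DMSO baseline, negative fitting direction.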

The nature of assay [7]: CCTE_Shafer_MEA_dev_network_spike_number: CCTE's Neural Network Formation Assay for Number of Network Spikes, Shafer Lab (AID 2284048).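 For AC50: fit as a loss of signal meaning fewer network spikes than DMSO.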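 Note: synchronized bursts across electrodes counted on days 5 7 9 12 and integrated as AUC.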 A digest of the protocol:
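Primary rat cortical neurons were seeded at 1.5 x 10^5 cells/well on PEI-coated 16-electrode MEA wells with laminin, exposed from plating day 0, compound renewed at DIV 5 and 9. Network spikes were recorded on days 5, 7, 9, 12 and summarized as trapezoidal AUC versus DMSO.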

A short description of assay [8]: CCTE_Shafer_MEA_dev_network_spike_peak: CCTE's Neural Network Formation Assay for Mean Number of Electrodes in Network Spike, Shafer Lab (AID 2284049).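 For AC50: fitted for loss of signal meaning fewer electrodes in network spikes than DMSO.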 The gist of the method: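 Continuous 12-day exposure of rat cortical cultures, starting at plating, on MEA plates. Endpoint: electrodes participating in network-spike peaks, AUC across DIV 5–12, DMSO as negative control.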

Assay [9] can be described thus: CCTE_Shafer_MEA_dev_spike_duration_mean: CCTE's Neural Network Formation Assay for Mean Spike Duration, Shafer Lab (AID 2284051).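 For AC50: potency for a decrease in mean network spike duration versus DMSO.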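 Note: mean network spike duration pooled as area under curve over DIV 5 to 12 recordings.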 A digest of the protocol:
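Readout is the average length of network spikes, clustered firing across electrodes, summed over DIV 5, 7, 9 and 12 as area under the curve. Neurons from rat cortex developed networks on MEA plates under continuous 12-day exposure.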

Assay [10] in a line: CCTE_Shafer_MEA_dev_network_spike_duration_std: CCTE's Neural Network Formation Assay for Standard Deviation of Network Spike Duration, Shafer Lab (AID 2284052).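 Note: hits are decreases in network spike duration SD versus DMSO vehicle.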 A digest of the protocol: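 Read-out is the trapezoidal area-under-the-curve across recordings made on days 5, 7, 9 and 12, fitted in the negative direction against DMSO baseline. Neurons were primary rat cortical cells treated from day 0, with treatment renewed at each feed.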

Assay [11] can be described thus: CCTE_Shafer_MEA_dev_per_network_spike_spike_number_mean: CCTE's Neural Network Formation Assay for Mean Number of Spikes in a Network Spike, Shafer Lab (AID 2284053).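 For AC50: fitted as decrease in spikes per network spike relative to DMSO.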 The gist of the method: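 Continuous twelve-day exposure of developing rat cortical networks grown over 16 microelectrodes per well; spontaneous firing is captured at four time points, and the per-network-spike spike number is integrated over development by trapezoidal AUC.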

The nature of assay [12]: CCTE_Shafer_MEA_dev_per_network_spike_spike_percent: CCTE's Neural Network Formation Assay for Percent of Spikes in a Network Spike, Shafer Lab (AID 2284054). The gist of the method: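 Primary rat cortical neurons on 16-electrode MEA wells (PEI-coated, laminin at plating), exposed from day 0 with renewal at DIV 5 and 9; spikes within 0.05 s of network-spike peaks over total spikes, AUC across days 5, 7, 9, 12.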

Assay [13] can be described thus: CCTE_Shafer_MEA_dev_LDH: CCTE's Lactate Dehydrogenase Assay for Cytotoxicity in the Neural Network Formation Assay, Shafer Lab (AID 2284068; active = hit-call score of the fitted dose curve at least 0.9, where 1 is the maximum;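 note: exposure for twelve days from plating with re-dosing on DIV 5 and 9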). The gist of the method: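 Cytotoxicity companion to network-formation recordings: rat cortical neurons received compound over 12 days of development, re-dosed at DIV 5 and 9 feeds. Viability was inferred from LDH enzyme activity relative to DMSO.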

Assay [14] can be described thus: IUF_NPC1b_proliferation_BrdU_72hr: Leibniz Research Institute for Environmental Medicine (IUF) 72-hour Neural Progenitor Cell Bromodeoxyuridine (BrdU) Proliferation Assay (NPC1b) (AID 2284207). The gist of the method: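 hNPC spheres (primary, GW 16-19 fetal cortex), single sphere/well, EGF+FGF medium; 72 h compound, no renewal; BrdU pulse last 16 h; luminescent ELISA; activity vs DMSO baseline; growth-factor withdrawal as positive control.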

Assay [15] can be described thus: IUF_NPC1a_proliferation_area_72hr: Leibniz Research Institute for Environmental Medicine (IUF) 72-hour Neural Progenitor Cell Proliferation Area Assay (NPC1a) (AID 2284208). A digest of the protocol: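 Single 0.25–0.35 mm human fetal neural progenitor spheres in proliferation medium with EGF and FGF, exposed 72 h from plating without renewal at 37C, pH 7.2-7.6. Sphere area growth measured by automated phase-contrast imaging, relative to DMSO.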

Assay [16] is described as follows: IUF_NPC1_viability_72hr: Viability Assessment at 72 hours in the Leibniz Research Institute for Environmental Medicine (IUF) Neural Progenitor Cell Proliferation Assay (NPC1) (AID 2284209). The gist of the method: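 Human fetal-cortex neural progenitor spheres (0.25–0.35 mm, one per well) grown in EGF/FGF proliferation medium at 37C, pH 7.2-7.6, exposed 72 h without renewal; viability read as alamar blue resazurin-to-resorufin fluorescence relative to DMSO.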

The nature of assay [17]: CCTE_Mundy_HCI_Cortical_Synap_Neur_Matur_NeuriteSpotCountPerNeuriteLength: CCTE's Synaptogenesis and Neurite Maturation Assay in rat cortical cells for Neurite Spot Count per Neurite Length, Mundy Lab (AID 2284210). A digest of the protocol:
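Rat primary cortical cultures, glia arrested with AraC at DIV 5, were dosed with media change at DIV 7 and fixed at DIV 12. Synaptophysin puncta per MAP2-labelled neurite length were quantified by high-content imaging versus DMSO.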

Assay [18] is described as follows: CCTE_Mundy_HCI_Cortical_NOG_NeuriteLength: CCTE's Neurite Outgrowth Assay in rat cortical cells for Neurite Length, Mundy Lab (AID 2284213).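 For AC50: neurites imaged about 48 to 50 h after chemical exposure began.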 A digest of the protocol:
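Neurite length was read by high-content imaging of βIII-tubulin-labelled neurites in rat primary cortical cultures. Activity was fitted relative to DMSO.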

The nature of assay [19]: CCTE_Mundy_HCI_Cortical_Synap_Neur_Matur_NeuriteLength: CCTE's Synaptogenesis and Neurite Maturation Assay in rat cortical cells for Neurite Length, Mundy Lab (AID 2284214). The gist of the method: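 Rat primary cortical cells were plated, treated with AraC at DIV 5 to arrest glial growth, then chemical-dosed with media change at DIV 7 through DIV 12. Fixed cells stained for MAP2, synaptophysin and Hoechst; neurite length quantified by high-content imaging.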

The nature of assay [20]: CCTE_Mundy_HCI_Cortical_Synap_Neur_Matur_NeuriteSpotCountPerNeuron: CCTE's Synaptogenesis and Neurite Maturation Assay in rat cortical cells for Neurite Spot Count per Neuron Count, Mundy Lab (AID 2284215). The gist of the method: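 Rat primary cortical cultures given AraC at DIV 5, dosed from DIV 7 to DIV 12 with media change. Fixed, stained for MAP2, synaptophysin and Hoechst; neurite-associated synaptophysin puncta per neuron quantified by high-content imaging versus DMSO.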

For `Cc1c(O)cccc1C(=O)N[C@@H](CSc1ccccc1)[C@H](O)CN1C[C@H]2CCCC[C@H]2C[C@H]1C(=O)NC(C)(C)C`, the AC50 in assay [1] was 0.664 µM (active); in assay [2], 0.819 µM (active); in assay [3], 0.473 µM (active); in [4], 0.311 µM (active); in assay [5], 1.51 µM (active); in assay [6] it was 1.09 µM (active). For the same compound, the AC50 in assay [7] was 1.56 µM (active); in assay [8], 1.26 µM (active); in [9], 0.559 µM (active); in assay [10], 1.27 µM (active); in assay [11], 1.19 µM (active); in assay [12], 6.35 µM (active). For the same compound, the AC50 was 7.06 µM (active) in assay [13]; 8 µM (active) in [14]; 25 µM (active) in assay [15]; 14 µM (active) in [16]; 6.39 µM (active) in assay [17]; 28.9 µM (active) in assay [18]. Moreover, the results for the AC50 in [19] and in [20] were 4.56 µM (active) and 2.49 µM (active), respectively.
Turning to `CC1(C)S[C@@H]2[C@H](NC(=O)[C@H](N)c3ccc(O)cc3)C(=O)N2[C@H]1C(=O)O`, the outcome in [1], in assay [2], in assay [3], in assay [4], in assay [5] and in assay [6] was inactive. In addition, the compound was classed as inactive in [7], in assay [8], in assay [9], in assay [10], in [11] and in assay [12]. Moreover, the outcome in [13], in [14], in assay [15], in assay [16], in [17] and in [18] was inactive. The compound was classed as inactive in [19] and in assay [20].
